# Measurements as given in PubChem BioAssay (NCI).
# The panel holds about 79,000 compounds, 15% with a hit somewhere; the sample as a whole holds those more often. Unmarked numbers belong to inactive results. Activity calls are given as the source filed them. Cut-off read from the data, not from the text of the source: active = growth inhibition above about 70%; inactive = the rest.
# Assays:
# [1] = NCI Yeast Anticancer Drug Screen. Data for the rad50 strain (AID 155);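 note: 0% = growth of vehicle-only cultures of the same strain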; conditions: S. cerevisiae rad50 strain growth inhibition, stronger effect = higher value
# Outline: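 Compounds were tested on a yeast strain with an engineered DNA damage repair alteration; the reported value is growth inhibition normalised to vehicle treatment.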
# [2] = NCI Yeast Anticancer Drug Screen. Data for the mec2-1 strain (AID 157); conditions: S. cerevisiae mec2-1 strain, stronger effect = higher value
# Outline: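 Strain: mec2-1 (DNA repair/cell cycle alteration). Compound exposure, then growth measured; inhibition expressed relative to vehicle.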
# [3] = NCI Yeast Anticancer Drug Screen. Data for the sgs1 mgt1 strain (AID 161);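 note: 0% = growth of cultures given vehicle only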; conditions: S. cerevisiae sgs1 mgt1 strain, stronger effect = higher value
# Outline: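 Mutant yeast exposed to compound; growth scored against vehicle-only wells.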
# [4] = NCI Yeast Anticancer Drug Screen. Data for the cln2 rad14 strain (AID 165);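 note: 0% = growth equal to vehicle treated cultures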; conditions: S. cerevisiae cln2 rad14 strain, stronger effect = higher value
# Outline: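 Compounds are applied to the cln2 rad14 yeast strain, and growth is then compared with that of vehicle-treated cultures to give inhibition.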
# [5] = NCI Yeast Anticancer Drug Screen. Data for the bub3 strain (AID 167); conditions: S. cerevisiae bub3 mutant strain, stronger effect = higher value
# Outline: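 Growth of a checkpoint-deficient yeast mutant is measured after compound exposure. Values represent inhibition relative to vehicle.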
# [6] = NCI Yeast Anticancer Drug Screen. Data for the mlh1 rad18 strain (AID 175); conditions: S. cerevisiae mlh1 rad18 strain growth inhibition, stronger effect = higher value
# Outline: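 Read-out is yeast growth inhibition, calculated against vehicle-only controls. The compound was applied to a strain engineered with DNA damage repair alterations.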
# [7] = at 5.0 µM (retest, dose inferred, filed as 0.5)
# [8] = at 50.0 µM (retest, dose inferred, filed as 5.0)
SMILES,"growth inhibition [1, 7]","growth inhibition [1, 8]",growth inhibition ([1]; at 50.0 µM),"growth inhibition [2, 7]","growth inhibition [2, 8]",growth inhibition ([2]; at 50.0 µM),"growth inhibition [3, 7]","growth inhibition [3, 8]",growth inhibition ([3]; at 50.0 µM),"growth inhibition [4, 7]","growth inhibition [4, 8]",growth inhibition ([4]; at 50.0 µM),"growth inhibition [5, 7]","growth inhibition [5, 8]",growth inhibition ([5]; at 50.0 µM),"growth inhibition [6, 7]","growth inhibition [6, 8]",growth inhibition ([6]; at 50.0 µM)
COc1ccc(C2Oc3c(cccc3OC)C=C2[N+](=O)[O-])cc1 (stereo not given),20%,96% (active),40.5%,23%,98% (active),40.1%,40%,96% (active),37.7%,12%,92% (active),-4.5%,45%,96% (active),45.2%,33%,98% (active),44%
C1=C(c2ccccc2)C(c2ccc(OCCN3CCCCC3)cc2)Oc2ccccc21 (stereo not given),39%,99% (active),99.3% (active),9%,99% (active),99.5% (active),24%,99% (active),97.5% (active),25%,99% (active),98.1% (active),35%,99% (active),98.8% (active),16%,99% (active),99.5% (active)
COC(=O)c1c(C)cccc1C(=O)c1ccc(C)cc1C,-14%,-4%,2.4%,-10%,-3%,-0.1%,-4%,9%,10.6%,-38%,-7%,2.75%,-2%,-16%,5.05%,-11%,21%,23.4%
Cc1ccc(C)c(N2C(=O)C(=O)C(c3nc4ccccc4o3)/C(=N\NC(=O)c3ccccc3O)C2=O)c1 (stereo not given),6%,21%,62.3%,1%,29%,55.2%,7%,21%,63%,8%,33%,53.6%,6%,29%,27.4%,5%,7%,71.9% (active)
COc1ccc2c(c1OC)C(C(Cl)(Cl)Cl)N1CCc3cc4c(cc3C1=C2)OCO4 (stereo not given),15%,54%,67.2%,7%,71% (active),74.5% (active),7%,72% (active),78.4% (active),33%,80% (active),80% (active),20%,86% (active),80.8% (active),11%,66%,62.1%
CCOC(=O)c1csc(/C=C/c2cc(OC)c(OC)c(OC)c2)n1,0%,3%,-1.2%,-1%,1%,0.9%,-2%,41%,46.4%,-4%,-3%,-19.5%,1%,6%,11.9%,-2%,3%,-8.1%
O=C1C2(Cl)C(Cl)=C(Cl)C1(Cl)C1(Cl)C(Cl)=C(Cl)C(=O)C21Cl (stereo not given),55%,88% (active),98.2% (active),45%,92% (active),54.2%,45%,92% (active),39.8%,19%,89% (active),76.4% (active),21%,92% (active),28.4%,66%,90% (active),61.2%
CC1=NN(c2nc(N)nc(C(C)Sc3cc(Cl)c(C)cc3S(N)(=O)=O)n2)C(C)(C)C1 (stereo not given),4%,18%,-51%,-1%,-24%,-25.8%,8%,1%,-10.6%,29%,-6%,40.9%,41%,26%,-17.1%,-6%,0%,2.9%
CCCCCCCC/C=C1\CCC(CN(C)C)C1=O (stereo not given),-2%,97% (active),89.6% (active),-35%,99% (active),93.2% (active),-13%,97% (active),90.7% (active),8%,95% (active),89.5% (active),-23%,98% (active),89.6% (active),-19%,97% (active),89.1% (active)
N#Cc1c(SCc2ccc(Cl)cc2)nsc1Nc1ccc(Cl)cc1,90% (active),95% (active),86.2% (active),91% (active),95% (active),88% (active),91% (active),98% (active),87.2% (active),87% (active),97% (active),87.7% (active),86% (active),98% (active),21%,93% (active),93% (active),86% (active)
